# Data: PubChem BioAssay (Tox21)
# Records with an inconclusive call do not appear. Where a call stands in place of a potency, no number is given. A number with no mark means an inactive call. Calls of active or inactive are those of the source. Calls follow the shape of the dose curve; as a rule, active = well fitted cell-killing curve with a large enough effect in the repeat runs; inconclusive = weak or mixed curves, or effect the other way; inactive = flat fitted curve, though single readings scatter.
# Assay: cAMP Responsive Elements (CRE) small molecule agonists, cell-based qHTS assay: qHTS cell viability counter screen (AID 2060914); also: nearly all actives have a fitted effect of over 50% in size
# Settings: CRE-bla HEK293T viability, CellTiter-Glo luminescence, 5 h; series mostly up to 92.4 µM
# Procedure, shortened: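 Cytotoxicity counter screen multiplexed with the CRE-bla reporter assay in HEK 293T cells: 3 h compound exposure at 37 °C, followed by CellTiter-Glo luminescence measured in the same wells.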
# Potency is read from the fitted curve at half-maximal effect.
Compound,Potency,"activity change, negative = cytotoxicity"
C=CC(=O)OCCCCCCOC(=O)C=C,inactive,–
NC(=O)c1ccccc1[N+](=O)[O-],inactive,–
O=C(O)Cc1cn(-c2ccccc2)nc1-c1ccc(Cl)cc1,inactive,–
CC(C)c1ccc2c(c1)CC[C@H]1[C@](C)(CN)CCC[C@]21C,inactive,–
CC(=O)CC(=O)OC(C)(C)C,inactive,–
C=C(C)C(=O)OCCC[Si](OC)(OC)OC,inactive,–
COC1CCC=CO1 (stereo not given),inactive,–
NC(=O)OCC(COC(N)=O)c1ccccc1,inactive,–
O=C(CCCCC(=O)Nc1c(I)cc(I)c(C(=O)O)c1I)Nc1c(I)cc(I)c(C(=O)O)c1I,inactive,–
Clc1ccc(C(Cn2ccnc2)OCc2c(Cl)cccc2Cl)c(Cl)c1 (stereo not given),inactive,–
Cc1[nH]cnc1C[C@H]1CCc2c(C)c3ccccc3n2C1=O,inactive,–
CC(C(O)c1ccccc1)N(C)CCOC(c1ccccc1)c1ccccc1 (stereo not given),inactive,–
CC(C)c1ccc(O)c(C(C)C)c1,inactive,–
CC(C)CCCCCOC(=O)CS,inactive,–
Cc1c(N)cccc1[N+](=O)[O-],inactive,–
CCCCCCCC/C=C\CCCCCCCC(=O)N(CCO)CCO,inactive,–
CN1CCN(c2c(F)cc3c(=O)c(C(=O)O)cn(CCF)c3c2F)CC1,inactive,–
COC(=O)c1ccccc1OC,inactive,–
CCCCCCCCCCCCCCCO,inactive,–
O=C1CCCC(=O)C1,inactive,–

Compound,Potency,"activity change, negative = cytotoxicity"
CC(=O)O[C@H]1CC[C@@]2(C)C(=CC[C@@H]3[C@@H]2CC[C@]2(C)C(C(C)=O)=CC[C@@H]32)C1,inactive,–
COc1cc2c(cc1OC)CN(C(=O)[C@H](C)N[C@@H](CCc1ccccc1)C(=O)O)[C@H](C(=O)O)C2,inactive,–
Cc1cnccn1,inactive,–
CC1(C)CC(N=C=O)CC(C)(CN=C=O)C1 (stereo not given),inactive,–
CCCCCCCCCCCCCCOS(=O)(=O)O,inactive,–
C=CC(=O)OCCOC1C2CCC1C1CC=CC12 (stereo not given),–,-3.05% [at 18.9 µM]
CC(Cc1cccc(C(F)(F)F)c1)NCCOC(=O)c1ccccc1 (stereo not given),inactive,–
COc1ccccc1OC(=O)Oc1ccccc1OC,inactive,–
Cc1c(C2(c3cc(Br)c(O)c(Br)c3C)OS(=O)(=O)c3ccccc32)cc(Br)c(O)c1Br,52.9 µM (active),–
Cc1c(O)cccc1C(=O)N[C@@H](CSc1ccccc1)[C@H](O)CN1C[C@H]2CCCC[C@H]2C[C@H]1C(=O)NC(C)(C)C,inactive,–
CCCCCC(C)N (stereo not given),inactive,–
CCCC(=O)OCC,inactive,–
CC(C)(c1ccc(Oc2ccc(N)cc2)cc1)c1ccc(Oc2ccc(N)cc2)cc1,inactive,–
COC=O,–,-1.81% [at 8.39 µM]
NC(CS)C(=O)O (stereo not given),inactive,–
C=CC(=O)NCOCC(C)C,inactive,–
CCCCCCCCCCCCCCCCOP(=O)([O-])OCC[N+](C)(C)C,inactive,–
CCCCCCCCOCCC#N,inactive,–
O=Cc1cccc([N+](=O)[O-])c1,inactive,–
O=C(O)c1ccc([N+](=O)[O-])cc1,inactive,–
